Laboratory results: PubChem BioAssay AID1159580 (chemical genetic matrix, 2015)
Where “and” joins values, the source holds several entries; their conditions need not be identical. Equal entries are not always repeated. In all, about 5,500 compounds went through this assay and about 2,000 (36%) were called active. Roughly 18% stayed inconclusive and do not appear here. Rule as the data show it: active = normalized growth mostly below about 0.91 (no sharp cut-off); inconclusive = no clear call, values can overlap the other calls; inactive = mostly above about 0.92. The list shows a part of the results.

Assay: chemical genetic growth profiling, strain panel (AID 1159580);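 also: tested at 20 µM; growth read once vehicle control cultures reached saturation at 30 °C; 1 = growth at the plate median or of vehicle wells; lower values mean less growth of the strain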
Conditions: S. cerevisiae deletion strains, growth OD

Measured: normalized growth

C[C@H](N)[C@H](O)c1cccc(O)c1
inactive: locus YAL021C, strain ccr4, hits give low values 1 | locus YAL026C, strain drs2, hits give low values 1.01 | locus YAL030W, strain snc1, hits give low values 1 | locus YBL061C, strain skt5, hits give low values 1.01 | locus YBR009C, strain hhf1, hits give low values 1.02 | locus YBR021W, strain FUR4, hits give low values 1.04 | locus YBR023C, strain chs3, hits give low values 1.02 | locus YBR171W, strain sec66, hits give low values 1.02 | locus YBR229C, strain ROT2, hits give low values 0.992 | locus YBR231C, strain swc5, hits give low values 1 | locus YBR279W, strain paf1, hits give low values 1.01 | locus YCL011C, strain gbp2, hits give low values 1 | locus YCL016C, strain dcc1, hits give low values 1.02 | locus YCL029C, strain bik1, hits give low values 0.985 | locus YCL061C, strain MRC1, hits give low values 1.01 | locus YCL069W, strain vba3, hits give low values 0.994 | locus YCR088W, strain abp1, hits give low values 1 | locus YDL005C, strain med2, hits give low values 1.01 | locus YDL035C, strain GPR1, hits give low values 0.983 | locus YDL040C, strain nat1, hits give low values 1 | locus YDL074C, strain BRE1, hits give low values 1.04 | locus YDL101C, strain DUN1, hits give low values 0.997 | locus YDL185W, strain tfp1, hits give low values 0.957 | locus YDL192W, strain arf1, hits give low values 0.99 | locus YDR001C, strain nth1, hits give low values 0.999 | locus YDR069C, strain doa4, hits give low values 1.01 | locus YDR101C, strain arx1, hits give low values 1 | locus YDR137W, strain rgp1, hits give low values 1.03 | locus YDR150W, strain NUM1, hits give low values 0.981 | locus YDR159W, strain sac3, hits give low values 1.03 | locus YDR162C, strain NBP2, hits give low values 0.986 | locus YDR195W, strain ref2 1 | locus YDR297W, strain sur2, hits give low values 1 | locus YDR318W, strain mcm21, hits give low values 0.997 | locus YDR334W, strain swr1, hits give low values 0.999 | locus YDR335W, strain msn5, hits give low values 0.994 | locus YDR388W, hits give low values 0.987 | locus YDR392W, strain spt3, hits give low values 1.02 | locus YDR502C, strain sam2, hits give low values 1 | locus YEL003W, strain gim4, hits give low values 1.01 | locus YEL037C, strain rad23, hits give low values 1 | locus YEL061C, strain CIN8 (second series), hits give low values 0.992 | locus YEL061C, strain CIN8, hits give low values 0.988 | locus YER015W, strain faa2, hits give low values 1.01 | locus YER016W, strain bim1, hits give low values 1.01 | locus YER110C, hits give low values 0.973 | locus YER111C, strain swi4, hits give low values 1 | locus YER155C, strain BEM2 (second series), hits give low values 0.995 | locus YER155C, strain BEM2, hits give low values 1.01 | locus YER167W, strain BCK2, hits give low values 0.989 | locus YFR010W, strain ubp6, hits give low values 1.01 | locus YGL078C, strain dbp3, hits give low values 0.995 | locus YGL086W, strain mad1, hits give low values 1.01 | locus YGL167C, strain pmr1, hits give low values 1.02 | locus YGL173C, strain kem1, hits give low values 1.01 | locus YGL227W, strain vid30, hits give low values 1 | locus YGL240W, strain doc1, hits give low values 1.01 | locus YGL248W, strain PDE1, hits give low values 1.02 | locus YGL253W, strain hxk2, hits give low values 1.01 | locus YGR078C, strain PAC10, hits give low values 1.01 | locus YGR135W, strain pre9, hits give low values 0.942 | locus YGR252W, strain gcn5, hits give low values 1.04 | locus YHR013C, strain ard1, hits give low values 1.02 | locus YHR027C, strain rpn1, hits give low values 1.02 | locus YHR030C, strain SLT2, hits give low values 0.979 and 1.02 | locus YHR079C, strain IRE1 (second series), hits give low values 0.999 | locus YHR079C, strain IRE1, hits give low values 1.02 | locus YHR094C, strain hxt1, hits give low values 0.979 | locus YHR129C, strain ARP1, hits give low values 0.997 | locus YHR142W, strain chs7, hits give low values 1 | locus YHR200W, strain rpn10, hits give low values 0.987 | locus YIL066C, strain RNR3, hits give low values 1 | locus YIL073C, strain SPO22, hits give low values 0.828 | locus YIL125W, strain kgd1, hits give low values 0.988 | locus YIR030C, strain dcg1, hits give low values 0.982 | locus YJL092W, strain hpr5, hits give low values 1.01 | locus YJL095W, strain BCK1 (second series), hits give low values 1.01 | locus YJL095W, strain BCK1, hits give low values 1.01 and 1.04 | locus YJL115W, strain asf1, hits give low values 1.01 | locus YJL129C, strain trk1, hits give low values 0.995 | locus YJL134W, strain LCB3, hits give low values 0.985 | locus YJL154C, strain vps35, hits give low values 0.997 | locus YJL164C, strain tpk1, hits give low values 1.01 | locus YJL166W, strain qcr8, hits give low values 1 | locus YJL168C, strain set2, hits give low values 0.999 | locus YJL187C, strain SWE1 (second series), hits give low values 0.996 | locus YJL187C, strain SWE1, hits give low values 1.01 | locus YJR043C, strain POL32, hits give low values 1.04 | locus YJR066W, strain TOR1, hits give low values 0.991 | locus YKL009W, strain mrt4, hits give low values 0.987 | locus YKL068W, hits give low values 0.977 | locus YKL085W, strain MDH1 (second series), hits give low values 0.984 | locus YKL085W, strain MDH1, hits give low values 0.984 | locus YKL160W, strain elf1, hits give low values 1 | locus YKR001C, strain vps1, hits give low values 0.998 | locus YKR026C, strain gcn3, hits give low values 1.01 | locus YKR091W, strain srl3, hits give low values 0.998 | locus YLL001W, strain dnm1, hits give low values 1.01 | locus YLL026W, hits give low values 1 | locus YLL041C, strain sdh2, hits give low values 1.01 | locus YLR027C, strain aat2, hits give low values 1.01 | locus YLR039C, strain RIC1, hits give low values 0.968 | locus YLR058C, strain SHM2, hits give low values 0.983 | locus YLR102C, strain apc9, hits give low values 0.993 | locus YLR113W, strain HOG1, hits give low values 1.07 | locus YLR221C, strain rsa3, hits give low values 1.01 | locus YLR258W, strain gsy2, hits give low values 1 | locus YLR262C, strain YPT6 (second series), hits give low values 1.03 | locus YLR262C, strain YPT6, hits give low values 0.963 | locus YLR268W, strain sec22, hits give low values 1.01 | locus YLR320W, strain mms22, hits give low values 1.02 | locus YLR330W, strain CHS5, hits give low values 0.985 | locus YLR342W, strain FKS1 (second series), hits give low values 0.98 | locus YLR342W, strain FKS1, hits give low values 1.01 | locus YLR357W, strain rsc2, hits give low values 0.993 | locus YLR370C, strain arc18, hits give low values 1.01 | locus YLR371W, strain rom2, hits give low values 1 | locus YLR384C, strain iki3, hits give low values 1.01 | locus YLR418C, strain cdc73, hits give low values 0.983 | locus YML016C, strain PPZ1, hits give low values 0.995 | locus YML032C, strain rad52, hits give low values 1.01 | locus YML120C, strain ndi1, hits give low values 1.01 | locus YML124C, strain tub3, hits give low values 0.991 | locus YMR058W, strain fet3, hits give low values 1 | locus YMR078C, strain ctf18, hits give low values 0.985 | locus YMR125W, strain sto1, hits give low values 1 | locus YMR129W, hits give low values 1 | locus YMR205C, strain PFK2, hits give low values 1.03 | locus YMR223W, strain ubp8, hits give low values 0.971 | locus YMR231W, strain pep5, hits give low values 1.02 | locus YMR263W, strain SAP30, hits give low values 0.995 | locus YMR307W, strain GAS1, hits give low values 1 | locus YNL067W, strain RPL9B, hits give low values 1.02 | locus YNL071W, strain lat1, hits give low values 0.997 | locus YNL153C, strain GIM3, hits give low values 1.04 | locus YNL183C, strain NPR1, hits give low values 0.989 | locus YNL209W, strain ssb2, hits give low values 1.01 | locus YNL233W, strain BNI4, hits give low values 1.05 | locus YNL248C, strain rpa49, hits give low values 1.01 | locus YNL250W, strain rad50, hits give low values 0.993 | locus YNL271C, strain bni1, hits give low values 0.997 | locus YNL298W, strain CLA4, hits give low values 0.993 | locus YNL307C, strain MCK1, hits give low values 1 | locus YNL322C, strain KRE1 (second series), hits give low values 1.01 | locus YNR049C, strain mso1, hits give low values 1.01 | locus YNR052C, strain pop2, hits give low values 0.993 | locus YOL012C, strain htz1 1.01 | locus YOL147C, strain pex11, hits give low values 0.978 | locus YOR001W, strain rrp6, hits give low values 1.01 | locus YOR061W, strain CKA2, hits give low values 0.996 | locus YOR069W, strain VPS5, hits give low values 0.985 | locus YOR070C, strain gyp1, hits give low values 1.01 | locus YOR080W, strain dia2, hits give low values 1.02 | locus YOR083W, strain WHI5, hits give low values 1.01 | locus YOR106W, strain vam3, hits give low values 1.02 | locus YOR136W, strain idh2, hits give low values 1.01 | locus YOR144C, strain elg1, hits give low values 0.996 | locus YOR184W, strain ser1, hits give low values 0.989 | locus YOR231W, strain MKK1, hits give low values 1.06 | locus YOR265W, strain rbl2, hits give low values 1.01 | locus YOR270C, strain vph1, hits give low values 1.01 | locus YOR290C, strain snf2, hits give low values 1.03 | locus YOR316C, strain cot1, hits give low values 0.99 | locus YPL051W, strain arl3, hits give low values 1.01 | locus YPL055C, strain LGE1, hits give low values 1.06 | locus YPL078C, strain atp4, hits give low values 1.01 | locus YPL106C, strain sse1, hits give low values 1.03 | locus YPL240C, strain hsp82, hits give low values 1.01 | locus YPL256C, strain CLN2, hits give low values 1.04 | locus YPR119W, strain clb2, hits give low values 0.995 | locus YPR141C, strain kar3, hits give low values 0.978 | locus YPR163C, strain tif3, hits give low values 0.987 | locus YPR167C, strain met16, hits give low values 1 | strain wtn01, hits give low values 0.998
